# Inconclusive results are not listed. Calls of active or inactive are those of the source. Calls follow the shape of the dose curve; as a rule, active = well fitted inhibition curve with a large enough effect; inconclusive = small, poorly fitted or top-dose-only effect, or effect the other way; inactive = flat fitted curve, though single readings scatter.
# Molecular target: ATP-dependent 6-phosphofructokinase (Trypanosoma brucei brucei) (UniProt O15648)
# Experiment: qHTS Assay to Find Inhibitors of T. brucei phosphofructokinase: hit validation (AID 492961)
# Details: T. brucei PFK, ADP-Glo luminescence; series mostly up to 51.4 µM; activity change, negative = inhibition: at the top concentration
# Summary of the method: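 Luminescence from ADP-Glo reports ADP generated as T. brucei PFK (1.25 nM) phosphorylates 0.5 mM fructose-6-phosphate using 0.1 mM ATP. Reactions ran 45 min at room temperature, pH 8.0.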
# % is scaled to controls: 0 for no effect and ±100 for the full control effect.
# Sequence of ATP-dependent 6-phosphofructokinase (Trypanosoma brucei brucei) (O15648 whole entry, looked up): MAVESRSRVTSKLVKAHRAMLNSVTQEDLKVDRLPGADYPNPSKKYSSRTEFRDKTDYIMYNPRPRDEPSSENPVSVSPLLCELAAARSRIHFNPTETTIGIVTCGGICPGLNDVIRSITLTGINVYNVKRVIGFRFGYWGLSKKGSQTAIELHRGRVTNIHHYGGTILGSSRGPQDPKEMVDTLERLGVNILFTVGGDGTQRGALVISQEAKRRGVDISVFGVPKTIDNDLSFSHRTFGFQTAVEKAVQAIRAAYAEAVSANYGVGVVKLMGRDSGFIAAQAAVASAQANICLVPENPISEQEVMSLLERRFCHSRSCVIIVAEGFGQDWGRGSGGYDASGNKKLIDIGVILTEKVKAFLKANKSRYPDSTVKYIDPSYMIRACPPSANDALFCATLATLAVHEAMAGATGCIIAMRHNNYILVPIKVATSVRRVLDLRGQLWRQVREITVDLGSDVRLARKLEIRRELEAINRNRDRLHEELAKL
row,SMILES,"activity change, negative = inhibition"
1,O=C(O)COc1ccccc1/C=N/NC(=O)c1ccncc1,-9.63% (inactive)
2,CCC(O)c1ccccc1 (centres undefined),-0.52% (inactive)
3,CC1=CC(=O)NS(=O)(=O)O1,0% (inactive)
4,CCCOc1cc(N)ccc1C(=O)OCCN(CC)CC,2.39% [at 24.3 µM] (inactive)
5,O=C(NNCS(=O)(=O)O)c1ccncc1,0% (inactive)
6,CCCC(=O)O,-0.335% (inactive)
7,CN1C(C(=O)Nc2ccccn2)C(=O)c2sc(Cl)cc2S1(=O)=O (centres undefined),-4.61% (inactive)
8,O=C(O)CC/C=C\CC[C@@H]1[C@@H](N2CCCCC2)[C@@H](O)C[C@@H]1OCc1ccc(-c2ccccc2)cc1,0% (inactive)
9,CCCCCCCCCCCC(=O)N(CCO)CCO,7.15% (inactive)
10,O=C1c2ccccc2CN2C(=O)c3ccccc3CN12,-4.8% (inactive)
11,CCC(=O)c1ccc2c(c1)N(CCCN1CCN(CCO)CC1)c1ccccc1S2,4.64% (inactive)
12,N=C(N)c1ccc(/C=C/c2ccc(C(=N)N)cc2O)cc1,-10.7% (inactive)
13,OCC1(CO)COC(C(Cl)(Cl)Cl)OC1,-2.43% (inactive)
14,CN(C)CCC=C1c2ccccc2C(C)(C)c2ccccc21,-1.73% (inactive)
15,O=C(O)c1ccc(NC(=O)[C@H](Cc2ccc(O)cc2)NC(=O)c2ccccc2)cc1,1.84% (inactive)
16,ClC(Cl)Cl,-0.498% (inactive)
17,FCOC(C(F)(F)F)C(F)(F)F,-5.94% (inactive)
18,O=C(/C=C/c1cccc(F)c1)NC1CC1,6.59% (inactive)
19,C[C@H]1O[C@@H](O[C@H]2[C@@H](O)C[C@H](O[C@H]3[C@@H](O)C[C@H](O[C@H]4CC[C@@]5(C)[C@H](CC[C@@H]6[C@@H]5C[C@@H](O)[C@]5(C)[C@@H](C7=CC(=O)OC7)CC[C@]65O)C4)O[C@@H]3C)O[C@@H]2C)C[C@H](O)[C@@H]1O,7.41% (inactive)

# Source: PubChem BioAssay (NCATS)
